For test [1], the system named is Klebsiella pneumoniae. The conditions noted are these: Concentration 20 uM; ASSAY_TEST Inhibition of Bacterial Growth; detection method Absorption (OD600); MEDIA CAMHB; plate type 384well; NBS; CORNING #3640; time 18 hr.
For test [2], the system named is Candida albicans. The conditions noted are these: 20 µM.
For test [3], the system named is Cryptococcus neoformans. The settings on record: Concentration 20 uM; ASSAY_TEST Inhibition of Fungal Growth; detection method Resazurin; Absorption (OD600-OD570); plate type 384well; NBS; CORNING #3640.

28 compounds from ChEMBL document CHEMBL4513141, “CO-ADD screening of NIH (USA) - Clinical Collection” (2021) can be followed below.

Each structure is given as a SMILES string. Potency and affinity values are given separately.

In general, Inhibition refers to the change of the read-out against control, counted positive when it falls. Regarding `C[C@]12CC[C@@H]3c4ccc(OS(=O)(=O)[O-])cc4CC[C@H]3[C@@H]1CCC2=O.[Na+]` [ESTRONE SODIUM SULFATE], the Inhibition in test [1] was 1.74%; in test [2] it was 3.72%; in test [3], -4.65%.

With `CCOC(=O)[C@H](CCc1ccccc1)N[C@@H](C)C(=O)N1Cc2ccccc2C[C@H]1C(=O)O.Cl` [QUINAPRIL HYDROCHLORIDE], the Inhibition in test [1] was 14.37%; in test [2], 3.86%; in test [3], -5.15%.

`O=c1c(-c2ccccc2)c1-c1ccccc1` [DIPHENCYPRONE]: the Inhibition is -5.06% in test [1], 5.88% in test [2] and 10.54% in test [3].

For `CCOC(=O)[C@H](CCc1ccccc1)N[C@H]1CCc2ccccc2N(CC(=O)O)C1=O.Cl` [BENAZEPRIL HYDROCHLORIDE], the Inhibition was 6.08% in test [1], 3.12% in test [2] and 0.84% in test [3].

For the compound `Cc1cccc(C)c1NC(=O)C(C)N` (centres undefined) [TOCAINIDE], the figures for the Inhibition in test [1], in test [2] and in test [3] were 13.74%, 1.33% and 0.27%, respectively.

Regarding `Cn1cnc([N+](=O)[O-])c1Sc1ncnc2[nH]cnc12` [AZATHIOPRINE], the figures for the Inhibition in test [1], in test [2] and in test [3] were 13.95%, 4.62% and -6.38%, respectively.

`CC(C)OC(=O)CCC/C=C\C[C@@H]1[C@@H](CC[C@@H](O)CCc2ccccc2)[C@H](O)C[C@@H]1O` [LATANOPROST]: the figures for the Inhibition in test [1], in test [2] and in test [3] were 18.51%, 0.35% and -2.04%, respectively.

In the case of `C[C@]12C=CC(=O)C=C1CC[C@@H]1[C@@H]2[C@@H](O)C[C@@]2(C)[C@H]1CC[C@]2(O)C(=O)CO` [PREDNISOLONE], the figures for the Inhibition in test [1], in test [2] and in test [3] were 15.03%, 1.1% and -7.92%, respectively.

`CS(=O)(=O)c1ccc(C2=C(c3ccccc3)C(=O)OC2)cc1` [ROFECOXIB]: the Inhibition in test [1] is 8.3%; in test [2] it was 2.84%; in test [3], -2.65%.

With `COc1ccc2cc([C@H](C)C(=O)[O-])ccc2c1.[Na+]` [NAPROXEN SODIUM], the Inhibition in test [1] is 13.03%; in test [2] it was 9.05%; in test [3] it was -1.8%.

In the case of `CCN(CC)CCOC(=O)c1ccc(N)cc1.Cl` [PROCAINE HYDROCHLORIDE], the Inhibition is 12% in test [1], 3.62% in test [2] and -2.16% in test [3].

Turning to `NS(=O)(=O)Cc1noc2ccccc12` [ZONISAMIDE], the Inhibition in test [1] was 12.91%; in test [2] it was 3.7%; in test [3] it was -5.53%.

For the compound `Cc1cccc(CN2CCN(C(c3ccccc3)c3ccc(Cl)cc3)CC2)c1.Cl.Cl` (centres undefined), the values for the Inhibition in test [1], in test [2] and in test [3] were 10.89%, 1.13% and -13%, respectively.

In the case of `CNCCC=C1c2ccccc2CCc2ccccc21.Cl` [NORTRIPTYLINE HYDROCHLORIDE], the Inhibition was 11.74% in test [1], 1.73% in test [2] and -10.6% in test [3].

In the case of `CCN(CC)CC(=O)Nc1c(C)cccc1C` [LIDOCAINE], the Inhibition in test [1] is 14.92%; in test [2] it was 1.15%; in test [3], -4.85%.

For the compound `Nc1ccc(S(=O)(=O)c2ccc(N)cc2)cc1` [DAPSONE], the values for the Inhibition in test [1], in test [2] and in test [3] were 5.01%, -0.53% and 0.91%, respectively.

As to `O=C1CCc2ccc(OCCCCN3CCN(c4cccc(Cl)c4Cl)CC3)cc2N1` [ARIPIPRAZOLE], the Inhibition is 2.6% in test [1], -0.97% in test [2] and 6.93% in test [3].

As to `CCC(C)(C)/N=C(\NC#N)Nc1cccnc1`, the Inhibition is -0.95% in test [1], 3.82% in test [2] and -26.21% in test [3].

As to `CC[C@]1(O)C[C@@H]2CN(CCc3c([nH]c4ccccc34)[C@@](C(=O)OC)(c3cc4c(cc3OC)N(C=O)[C@H]3[C@@](O)(C(=O)OC)[C@H](OC(C)=O)[C@]5(CC)C=CCN6CC[C@]43[C@@H]65)C2)C1.O=S(=O)(O)O`, the Inhibition in test [1] was 3.74%; in test [2] it was 2.01%; in test [3], -7.42%.

Take `O=c1c(O[C@@H]2O[C@H](CO)[C@H](O)[C@H](O)[C@H]2O)c(-c2ccc(O)c(O)c2)oc2cc(O)cc(O)c12` [HYPEROSIDE]: the figures for the Inhibition in test [1], in test [2] and in test [3] were 17.1%, 1.21% and -13.27%, respectively.

In the case of `Cc1occc(=O)c1O` [MALTOL], the results for the Inhibition in test [1], in test [2] and in test [3] were 10.28%, 4.42% and -2.15%, respectively.

On to `COc1ccc2[nH]c([S+]([O-])Cc3ncc(C)c(OC)c3C)nc2c1` (centres undefined) [OMEPRAZOLE], for which the values for the Inhibition in test [1], in test [2] and in test [3] were 7.63%, 27% and -26.65%, respectively.

Turning to `CN1CCN(C2=Nc3ccccc3Oc3ccc(Cl)cc32)CC1.O=C(O)CCC(=O)O` [LOXAPINE SUCCINATE], the Inhibition is 7.32% in test [1], 2.62% in test [2] and -0.59% in test [3].

With `CCCCC(=O)N(Cc1ccc(-c2ccccc2-c2nnn[nH]2)cc1)[C@H](C(=O)O)C(C)C`, the values for the Inhibition in test [1], in test [2] and in test [3] were 7.53%, 3.96% and -1.97%, respectively.

Regarding `Cl.O=C(NCC1CCCCN1)c1cc(OCC(F)(F)F)ccc1OCC(F)(F)F` (centres undefined), the Inhibition is 7.49% in test [1], 3.33% in test [2] and -9.22% in test [3].

With `CN(C)CCCSc1ccccc1NC(=O)/C=C/c1ccccc1.Cl.O`, the Inhibition in test [1] is 18.81%; in test [2] it was 2.74%; in test [3], -8.97%.

On to `Cl.O=c1n(CCCN2CCN(c3cccc(Cl)c3)CC2)nc2ccccn12` [TRAZODONE HYDROCHLORIDE], for which the Inhibition in test [1] is 4.82%; in test [2] it was 3.08%; in test [3], -5.73%.

Turning to `CC(C(O)c1ccc(O)cc1)N1CCC(Cc2ccccc2)CC1.O.O=C(O)C(O)C(O)C(=O)O` (centres undefined), the Inhibition in test [1] is 15.53%; in test [2] it was 2.38%; in test [3], -4.72%.
